Experimental data as given in the supplement of paper PMC11001985.

The targets below were run with C#CCNC(=O)CCSSCCC(=O)NCCc1ccc(C=O)c(C=O)c1 (assay: lysine labeling ratio R10:1 (500 µM / 50 µM probe), SILAC-ABPP in living cells; higher = lower intrinsic lysine reactivity toward the probe, active = 2 or less). Conditions: HeLa; probe concentrations 500 vs 50 µM.
How it was run: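 Forward and reverse SILAC label swaps were used with living light and heavy HeLa cells in PBS at room temperature, which were given an alkyne-tagged, disulfide-linked lysine probe at 50 µM or 500 µM. R is the per-lysine filtered median high-probe/low-probe MS1 peptide ratio, with the median then taken across both swap directions. Values are limited to 20.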

UniProt Q9Y2W1, sequence (Q9Y2W1 whole entry): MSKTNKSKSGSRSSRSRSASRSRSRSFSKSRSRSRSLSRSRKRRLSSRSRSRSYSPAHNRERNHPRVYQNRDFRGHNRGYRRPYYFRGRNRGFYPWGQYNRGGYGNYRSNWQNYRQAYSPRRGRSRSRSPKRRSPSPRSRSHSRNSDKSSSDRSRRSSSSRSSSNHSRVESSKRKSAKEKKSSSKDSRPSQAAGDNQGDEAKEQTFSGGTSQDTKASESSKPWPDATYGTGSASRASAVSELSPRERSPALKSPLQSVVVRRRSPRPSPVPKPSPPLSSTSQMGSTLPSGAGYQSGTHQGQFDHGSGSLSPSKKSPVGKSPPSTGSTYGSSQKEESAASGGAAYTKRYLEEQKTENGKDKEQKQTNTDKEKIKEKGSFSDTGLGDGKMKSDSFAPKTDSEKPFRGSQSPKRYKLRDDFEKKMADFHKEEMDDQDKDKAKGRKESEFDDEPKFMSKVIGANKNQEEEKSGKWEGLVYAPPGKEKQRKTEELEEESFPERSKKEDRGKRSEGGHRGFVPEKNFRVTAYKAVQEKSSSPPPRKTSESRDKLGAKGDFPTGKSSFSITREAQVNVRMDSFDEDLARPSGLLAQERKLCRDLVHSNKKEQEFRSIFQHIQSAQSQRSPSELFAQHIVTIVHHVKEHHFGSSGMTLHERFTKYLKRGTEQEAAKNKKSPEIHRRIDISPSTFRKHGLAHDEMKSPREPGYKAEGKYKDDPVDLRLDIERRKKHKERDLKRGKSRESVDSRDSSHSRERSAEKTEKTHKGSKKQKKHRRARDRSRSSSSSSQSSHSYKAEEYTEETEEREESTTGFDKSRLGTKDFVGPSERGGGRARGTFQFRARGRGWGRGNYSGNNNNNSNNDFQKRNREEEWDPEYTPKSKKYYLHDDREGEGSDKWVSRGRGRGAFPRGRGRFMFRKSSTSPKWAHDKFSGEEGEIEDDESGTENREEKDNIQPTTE
UniProt P61604, sequence (P61604 whole entry): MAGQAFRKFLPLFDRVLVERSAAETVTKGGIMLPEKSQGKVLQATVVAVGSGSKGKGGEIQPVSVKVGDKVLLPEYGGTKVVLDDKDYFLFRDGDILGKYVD
UniProt O60568, sequence (O60568 whole entry): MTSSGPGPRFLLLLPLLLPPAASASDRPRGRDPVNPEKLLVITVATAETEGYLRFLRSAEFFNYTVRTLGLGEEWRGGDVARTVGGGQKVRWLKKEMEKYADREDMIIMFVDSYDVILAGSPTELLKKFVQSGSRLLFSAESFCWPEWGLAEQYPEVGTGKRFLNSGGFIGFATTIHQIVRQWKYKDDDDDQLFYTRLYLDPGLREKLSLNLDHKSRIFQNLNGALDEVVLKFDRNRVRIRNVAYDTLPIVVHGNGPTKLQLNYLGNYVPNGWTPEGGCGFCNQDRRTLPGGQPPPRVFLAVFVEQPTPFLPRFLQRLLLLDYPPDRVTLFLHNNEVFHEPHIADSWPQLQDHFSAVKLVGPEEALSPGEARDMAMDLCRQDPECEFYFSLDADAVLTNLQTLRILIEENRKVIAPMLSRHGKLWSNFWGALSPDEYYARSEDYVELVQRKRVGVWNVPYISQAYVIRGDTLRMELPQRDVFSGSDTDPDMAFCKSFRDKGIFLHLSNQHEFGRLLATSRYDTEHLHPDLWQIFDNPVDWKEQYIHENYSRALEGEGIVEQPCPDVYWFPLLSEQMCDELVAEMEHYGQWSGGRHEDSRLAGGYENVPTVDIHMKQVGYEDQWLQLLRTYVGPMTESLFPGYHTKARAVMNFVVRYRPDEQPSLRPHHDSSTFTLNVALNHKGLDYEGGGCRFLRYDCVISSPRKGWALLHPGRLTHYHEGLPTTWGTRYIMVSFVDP
UniProt P32004, sequence (P32004 whole entry): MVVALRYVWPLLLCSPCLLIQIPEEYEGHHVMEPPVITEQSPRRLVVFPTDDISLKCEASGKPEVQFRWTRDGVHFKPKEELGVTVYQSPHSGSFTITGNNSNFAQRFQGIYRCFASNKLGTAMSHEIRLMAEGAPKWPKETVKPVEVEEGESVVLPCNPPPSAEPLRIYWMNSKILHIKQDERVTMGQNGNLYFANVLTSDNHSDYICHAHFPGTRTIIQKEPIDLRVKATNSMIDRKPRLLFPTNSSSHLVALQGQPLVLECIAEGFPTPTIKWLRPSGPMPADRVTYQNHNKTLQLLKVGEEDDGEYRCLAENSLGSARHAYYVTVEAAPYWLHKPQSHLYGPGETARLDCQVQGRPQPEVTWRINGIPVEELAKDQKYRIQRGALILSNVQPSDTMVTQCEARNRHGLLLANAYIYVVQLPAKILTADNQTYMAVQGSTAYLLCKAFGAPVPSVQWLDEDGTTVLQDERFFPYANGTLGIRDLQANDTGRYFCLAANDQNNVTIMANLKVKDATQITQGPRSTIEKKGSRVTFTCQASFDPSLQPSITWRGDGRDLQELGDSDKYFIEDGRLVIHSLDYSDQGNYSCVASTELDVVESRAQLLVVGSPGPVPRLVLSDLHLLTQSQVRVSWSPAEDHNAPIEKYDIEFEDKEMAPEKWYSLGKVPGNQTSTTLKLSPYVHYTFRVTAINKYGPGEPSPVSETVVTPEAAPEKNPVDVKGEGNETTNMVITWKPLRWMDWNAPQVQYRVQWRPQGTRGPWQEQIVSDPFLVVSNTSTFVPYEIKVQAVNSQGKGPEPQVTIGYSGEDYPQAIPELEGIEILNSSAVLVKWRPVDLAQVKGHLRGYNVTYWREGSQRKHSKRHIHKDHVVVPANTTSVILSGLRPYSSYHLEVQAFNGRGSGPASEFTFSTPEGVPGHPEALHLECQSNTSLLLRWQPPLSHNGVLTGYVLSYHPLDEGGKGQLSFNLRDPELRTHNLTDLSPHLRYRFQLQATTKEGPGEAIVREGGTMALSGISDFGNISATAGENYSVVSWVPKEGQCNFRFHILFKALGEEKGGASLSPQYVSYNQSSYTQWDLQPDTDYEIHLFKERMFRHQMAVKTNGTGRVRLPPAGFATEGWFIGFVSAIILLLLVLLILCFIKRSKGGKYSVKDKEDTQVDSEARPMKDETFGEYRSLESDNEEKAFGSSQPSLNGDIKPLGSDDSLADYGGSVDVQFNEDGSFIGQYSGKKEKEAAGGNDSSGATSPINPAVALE
UniProt P08174, sequence (P08174 whole entry): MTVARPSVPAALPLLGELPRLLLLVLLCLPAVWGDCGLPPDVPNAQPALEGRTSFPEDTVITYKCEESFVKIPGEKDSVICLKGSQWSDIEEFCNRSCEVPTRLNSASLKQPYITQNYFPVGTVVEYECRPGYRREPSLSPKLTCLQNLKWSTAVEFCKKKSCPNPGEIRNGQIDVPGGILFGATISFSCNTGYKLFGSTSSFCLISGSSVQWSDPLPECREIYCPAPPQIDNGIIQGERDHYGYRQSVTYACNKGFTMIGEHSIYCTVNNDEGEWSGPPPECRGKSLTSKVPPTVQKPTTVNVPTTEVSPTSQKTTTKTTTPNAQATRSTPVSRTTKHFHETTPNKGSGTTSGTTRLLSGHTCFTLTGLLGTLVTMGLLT
UniProt P50990, sequence (P50990 whole entry): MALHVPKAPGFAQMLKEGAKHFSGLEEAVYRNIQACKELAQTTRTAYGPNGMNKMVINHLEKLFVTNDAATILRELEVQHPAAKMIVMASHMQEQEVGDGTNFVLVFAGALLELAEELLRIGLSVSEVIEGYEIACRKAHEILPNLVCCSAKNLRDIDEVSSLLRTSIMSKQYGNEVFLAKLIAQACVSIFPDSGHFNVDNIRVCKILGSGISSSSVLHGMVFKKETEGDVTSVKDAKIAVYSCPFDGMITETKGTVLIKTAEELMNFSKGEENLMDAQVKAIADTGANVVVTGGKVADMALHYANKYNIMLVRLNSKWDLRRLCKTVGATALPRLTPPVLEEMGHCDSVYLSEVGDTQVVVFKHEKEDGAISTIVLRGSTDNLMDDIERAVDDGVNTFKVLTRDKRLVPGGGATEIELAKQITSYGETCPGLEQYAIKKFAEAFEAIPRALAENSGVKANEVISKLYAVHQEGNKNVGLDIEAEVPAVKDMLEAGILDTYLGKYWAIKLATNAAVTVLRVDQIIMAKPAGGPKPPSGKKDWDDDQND
UniProt Q9BS26, sequence (Q9BS26 whole entry): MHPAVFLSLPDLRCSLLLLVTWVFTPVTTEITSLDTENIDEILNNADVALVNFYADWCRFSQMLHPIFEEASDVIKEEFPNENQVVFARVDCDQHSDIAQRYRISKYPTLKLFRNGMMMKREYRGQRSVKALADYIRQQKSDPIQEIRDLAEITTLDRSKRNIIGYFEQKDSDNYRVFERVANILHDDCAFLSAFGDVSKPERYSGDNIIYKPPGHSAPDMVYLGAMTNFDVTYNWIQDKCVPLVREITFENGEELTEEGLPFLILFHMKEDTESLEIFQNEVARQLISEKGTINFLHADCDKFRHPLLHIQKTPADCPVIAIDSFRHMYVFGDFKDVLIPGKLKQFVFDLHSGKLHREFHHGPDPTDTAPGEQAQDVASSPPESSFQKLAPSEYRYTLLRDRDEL
UniProt P60228, sequence (P60228 whole entry): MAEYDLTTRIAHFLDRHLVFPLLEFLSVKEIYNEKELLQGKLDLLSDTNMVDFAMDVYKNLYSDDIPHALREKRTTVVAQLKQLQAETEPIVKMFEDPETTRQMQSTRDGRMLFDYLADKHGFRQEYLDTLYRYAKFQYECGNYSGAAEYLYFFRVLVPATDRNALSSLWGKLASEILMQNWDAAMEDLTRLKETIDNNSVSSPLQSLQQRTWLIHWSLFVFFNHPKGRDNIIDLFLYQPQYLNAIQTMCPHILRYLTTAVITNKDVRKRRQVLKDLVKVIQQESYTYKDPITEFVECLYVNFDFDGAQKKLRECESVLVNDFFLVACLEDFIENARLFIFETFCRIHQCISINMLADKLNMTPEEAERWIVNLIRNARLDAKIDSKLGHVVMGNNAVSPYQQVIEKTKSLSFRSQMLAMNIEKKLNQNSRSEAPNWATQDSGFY
UniProt P09382, sequence (P09382 whole entry): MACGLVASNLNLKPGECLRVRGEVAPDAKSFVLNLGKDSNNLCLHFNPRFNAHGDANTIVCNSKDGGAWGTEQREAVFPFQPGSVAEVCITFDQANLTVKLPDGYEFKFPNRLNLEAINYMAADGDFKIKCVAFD

Lysine labeling ratio R10:1, inactive:
HNRNPU (lysine site: K186) (UniProt Q00839) 4.06, UniProt P18859 (lysine site: K46) 4.7, CD55 (lysine site: K110) (UniProt P08174) 2.89, ITGA6 (lysine site: K946) (UniProt P23229) 2.37, LGALS1 (lysine site: K130) (UniProt P09382) 2.14, UniProt P62277 (lysine site: K43) 7.76, UniProt Q9BS26 (lysine site: K130) 2.57, ENAH (lysine site: K559) (UniProt Q8N8S7) 2.92, UniProt P60228 (lysine site: K409) 2.54, UniProt Q9BZM4 (lysine site: K158) 2.74, L1CAM (lysine site: K56) (UniProt P32004) 3.74, UniProt P02768 (lysine site: K229) 5.69, PLOD3 (lysine site: K89) (UniProt O60568) 5.28, PLOD2 (lysine site: K486) (UniProt O00469) 2.27, HSPA9 (lysine site: K625) (UniProt P38646) 3.75, EGFR (lysine site: K538) (UniProt P00533) 5.46, IQGAP1 (lysine site: K104) (UniProt P46940) 2.32, CD63 (lysine site: K110) (UniProt P08962) 5.07, CYB5R3 (lysine site: K42) (UniProt P00387) 3.81, SPTBN1 (lysine site: K1884) (UniProt Q01082) 4.5, TLN1 (lysine site: K428) (UniProt Q9Y490) 2.34, BASP1 (lysine site: K149) (UniProt P80723) 3.54, HSPE1 (lysine site: K8) (UniProt P61604) 4.22, FAT4 (lysine site: K2221) (UniProt Q6V0I7) 4.75, PFN1 (lysine site: K54) (UniProt P07737) 3.31, UniProt P62249 (lysine site: K4) 5.53, CCT8 (lysine site: K318) (UniProt P50990) 2.44, CD151 (lysine site: K186) (UniProt P48509) 6.68, UniProt Q15149 (lysine site: K923) 9.2

Lysine labeling ratio R10:1, active:
CTTN (lysine site: K161) (UniProt Q14247) 1.61, ATP6V0A1 (lysine site: K70) (UniProt Q93050) 0.55, ABCB1 (lysine site: K748) (UniProt P08183) 1.52, HNRNPM (lysine site: K239) (UniProt P52272) 1.67, ITGA1 (lysine site: K546) (UniProt P56199) 0.96, UniProt P61978 (lysine site: K219) 0.79, THRAP3 (lysine site: K711) (UniProt Q9Y2W1) 1.73, DBN1 (lysine site: K248) (UniProt Q16643) 0.855, RPL5 (lysine site: K284) (UniProt P46777) 1.68, COL5A1 (lysine site: K57) (UniProt P20908) 1.11, ACIN1 (lysine site: K143) (UniProt Q9UKV3) 0.535
